HCMV inh – blocks human cytomegalovirus replication; HFF cells, HCMV-luciferase reporter, 72 h; hits give low values; activity change, negative = inhibition, % at 57.5 µM; 4.5% of 410,000 active; in the data active means activity change below about -60%; inconclusive means no clear call, values can overlap the other calls; inactive means above about -39%
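Two-dose cell screen: HFF monolayers treated with compounds and infected with luciferase-expressing HCMV at 1 PFU/cell, 72 h at 37C, then lysed for luciferase measurement.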
LASV entry inh – inhibitors of Lassa virus binding or cell entry. Potency, µM (titrated, usually from 37.9 µM), for the others: at the highest dose activity change, negative = inhibition, hits mostly inhibitors. AID 540256. 1.2% of 300,000 active. Lassa virus pseudotype entry inhibition, cell reporter; calls by dose curve; tested in HEK293 cells; further: potency means the concentration at half of the fitted maximal effect; nearly all actives have a fitted effect of over 50% in size
HCV inhibitor – HCV inhibition; Huh7.5.1 HCVcc-Cre infection, luciferase reporter, 44 h; Potency, µM (highest dose often 41.8 µM), inactives show at the highest dose activity change, negative = inhibition, usual class: inhibitors; 3.4% of 340,000 active; AID 651820; active means well fitted inhibition curve with a large enough effect; inconclusive means small, poorly fitted or top-dose-only effect, or another doubt; inactive means no such curve, though single readings can be large or run the other way; further: potency means the concentration at half of the fitted maximal effect
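Infectious HCVcc-Cre (~0.5 moi) was added to cells just after compound, with cells seeded 4 h earlier at 1,000 per well. Luciferase activity after 44 h culture reported infection; substrate was incubated 15 min at room temperature before reading.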
FMDV antiviral – antivirals against foot and mouth disease virus | FMDV antiviral cell-based qHTS | Potency, µM (series often up to 57.9 µM), for the others: at the highest dose activity change, negative = inhibition, most hits filed as inhibitors | 1.2% of 410,000 active; calls by dose curve; tested in HEK293T cells; further: read-out not given here; potency means the concentration at half of the fitted maximal effect; nearly all actives have a fitted effect of over 45% in size
MARV entry inh – blocks Marburg virus binding to or entry into cells. Potency, µM (doses to about 37.8 µM), inactives show at the highest dose activity change, negative = inhibition, actives largely listed as inhibitors. 1.8% of 300,000 active. AID 540276. Marburg virus pseudotyped entry inhibition, cell reporter; calls by dose curve; tested in HEK293 cells; further: potency means the concentration at half of the fitted maximal effect
* marks the source's active call; other numbers are inactive results; ? = inconclusive; / = no result given; ! = a repeat was not active; [ ] = remark or other dose. Sampled rows, rich in hits. Any-hit rate of the full collection: about 7.9%. On the % scale 0 is the no-effect control and ±100 the full control effect.

SMILES	HCMV inh	LASV entry inh	HCV inhibitor	FMDV antiviral	MARV entry inh
Cc1ccc(NCc2nc3ccccc3n2C)c(C)c1	37	?	18%	-1%	2.5µM*
N#Cc1c(NC(=O)c2cccc3ccccc23)sc2c1CCCC2	/	0.2µM*	/	/	/
Cc1n[nH]c(=O)c2c(NC(=O)CSc3nc4ccccc4c(=O)n3CCCOC(C)C)oc(C)c12	-98*	-1%	-5%	-15%	?
CC(=O)c1cccc(NC(=S)Nc2ccn(Cc3cccc4ccccc34)n2)c1	?	?	11µM*	-7%	?
CC(=O)Nc1ccc(S(=O)(=O)NCCOc2ccc(Cl)cc2C)cc1	-74*	0%	-9%	-13%	?
Cc1ccc(NC(=O)NCC2CCN(Cc3cccc(Cl)c3)CC2)c(Cl)c1	-66*	/	13µM*	-18%	/
O=C(CCc1ccccc1)NC(NC(=S)Nc1ccc(Br)cc1)C(Cl)(Cl)Cl (stereo not given)	-14	?	2µM*	/	?
OCCC1CN(Cc2ccc3c(c2)CCO3)CCN1Cc1ccc(F)cc1 (stereo not given)	-13	/	0%	-17%	/
CN(C)c1cccc(Nc2cc3c(cn2)cc(-c2cnn(C)c2)n3C)c1	-32	/	/	/	/
NC(=O)c1oc2ccccc2c1NC(=O)c1ccc([N+](=O)[O-])o1	-102*	?	?	-7%	?
COc1cccc(C(C)(O)c2nc(-c3cccc(C(C)C)c3)cs2)c1 (stereo not given)	-20	/	/	-27%	/
CCOc1ccccc1CN1CCNC(=O)C1CC(=O)NCc1cc(C)n(C)n1 (stereo not given)	-4	-7%[46.1 µM]	15%	1%	?
CCOC(=O)c1sc(NC(=O)c2cccc(S(=O)(=O)N3c4ccccc4CC3C)c2)cc1C (stereo not given)	13	?	4µM*	0%	?
CCCOc1cccc(C(=O)N(Cc2ccccc2)C2CCS(=O)(=O)C2)c1 (stereo not given)	-66*	?	14%	-20%	?
COc1ccc(C(=O)NC(=S)NNC(=O)CNC(=O)C2CCCCC2)cc1	-18	18%	4%	25%	5%[46.1 µM]
CCCSc1nc2sc3c(c2c(=O)n1-c1ccccc1)CCC(C)C3 (stereo not given)	-14	?	/	-1%	-4%[46.1 µM]
C#CCNC(=O)C[C@@H]1C[C@@]2(C(=O)OC)CCCCC=C2N(Cc2cccc3ccccc23)C1=O	2	/	/	-24%	/
Cc1ccccc1C(=O)Nc1cccc(NC(=O)Cn2cnc3c(=O)n(C)c(=O)n(C)c32)c1	-64*	?	?	-8%	?
CC(=O)c1cccc(-n2c(=O)c3c4c(sc3n(Cc3ccccc3Cl)c2=O)CN(C(C)=O)CC4)c1	-1	/	/	-12%	?
CC(C)c1ccc(/C=C2\C(=O)N(CCN3CCOCC3)C(=S)N2C)cc1	-66*	?	10µM*	?	?
CC(=O)c1ccc(Nc2c3c(nc4ccccc24)CCCC3)cc1	-14	/	?	?	/
CCOC(=O)c1c(NC(=O)c2cccs2)sc2c1CCCC2	-26	-13%	?	-1%	0%
O=C(c1cnccn1)N1CCC2(CCCN(c3ccccc3)C2)CC1	/	/	/	-10%	/
COc1cccc(N/N=C/c2cccc(Br)c2O)c1	0	0%	?	23%	11µM*
O=C(Cn1c(=O)ccn(Cc2ccccc2)c1=O)Nc1cccc(S(=O)(=O)N2CCOCC2)c1	-19	9%	-10%	-13%	16%
SMILES	HCMV inh	LASV entry inh	HCV inhibitor	FMDV antiviral	MARV entry inh
COc1ccccc1-c1cc(N(C)Cc2ccco2)ncn1	/	/	/	-13%	/
CC(C(=O)N(C)C1CCS(=O)(=O)C1)N1C(=O)/C(=C/c2cccs2)SC1=S (stereo not given)	-31	/	-17%	?	/
Cc1ccc(S(=O)(=O)N2CCOCC2)cc1C(=O)N(C)CCOc1ccc(Cl)cc1	-33	?	?	?	?
COc1ccc(NC(=O)C2(C)Cc3c(-c4ccc5c(c4)OCO5)ccnc3O2)cc1 (stereo not given)	-62*	/	/	-5%	/
CC(C)(CO)NC(=O)c1cnn(-c2ncc3c(n2)-c2ccccc2CC3)c1C1CC1	/	/	/	41%	/
OCCC1CN(CC(c2ccccc2)c2ccccc2)CCN1C1CCCC1 (stereo not given)	-32	?	?	-17%	13µM*
O=C(OCC(=O)N1CCc2ccccc21)c1n[nH]c(=O)c2ccccc12	4	/	18%	-7%	/
Cc1ccc(NC(=O)C2CCCN(c3ncnc4onc(C)c34)C2)cc1Cl (stereo not given)	-3	3%[46.1 µM]	/	20µM*	/
Fc1ccc(C2=NOC(c3nnc(-c4ccccc4)o3)C2)cc1 (stereo not given)	-65*	/	1%	0%	/
COCC(=O)N/N=C/c1ccc(Sc2nc3ccccc3s2)o1	-17	10%	-17%	-9%	51%
CN(C)CC[C@H](c1ccc(Cl)cc1)c1ccccn1	/	/	/	/	5.6µM*!
O=C1c2ccccc2C(=O)c2c1ccc(O)c2O	18	/	16%	-14%	/
Cc1nn(-c2ccccc2)c(N)c1Sc1ccc([N+](=O)[O-])cc1	-28	3%	-24%	32µM*	-12%
Cc1cccc(C)c1OCC(O)CN(Cc1ccccc1O)C1CCCCC1 (stereo not given)	-69*	-2%[46.1 µM]	?	-7%	?
Cc1oc(-c2cc(F)ccc2F)nc1CN1CCN(c2ncnc3ccccc23)CC1	-63*	/	0.56µM*	16µM*	/
Clc1ccccc1CN1CCN(c2ccccc2)CC1	8	8%	-9%	0%	-22%
COc1cccc(C(=O)Nc2cccc(NC(=O)c3ccc(Cl)cc3Cl)c2)c1	?	?	/	-5%	/
O=C1NC[C@H](CCCCN2CCN(Cc3ccccc3)C(=O)C2=O)N(CCc2ccccc2)C1=O	-35	/	/	-11%	/
COc1ccccc1Cn1c(=O)c2ccccc2n2c(Sc3ncnc4sccc34)nnc12	?	?	10µM*	?	?
O=C(NCCc1nnc2n1CCN(Cc1ccc3c(c1)CCO3)CC2)c1ccco1	/	/	/	1%	/
COc1ccc(-c2ccc(C(=O)NCc3ccncc3)c3occc23)c(C)c1	-91*	/	/	-19%	/
Cc1ccnc(NS(=O)(=O)c2ccc(NC(=O)c3ccc([N+](=O)[O-])s3)cc2)n1	-96*	?	4%	-10%	-28%
CCOC(=O)C(=O)/C(C#N)=C/Nc1ccccc1	0	-1%	-4%	-12%	19%
Nc1ccc(C(=O)OCc2nc3cc4ccccc4cc3[nH]2)cc1	-93*	2.6µM*	-28%	20%	1.6µM*
Cc1nnc(NC(=O)CSc2ncnc3c2cnn3-c2ccccc2C)s1	-6	0%	0%	/	-20%
Fc1ccc(-c2cc(C(F)(F)F)nc(-n3cc(Cl)cn3)n2)cc1	?	/	?	0%	/
NC1=NC(c2ccccc2)CC(=O)N1 (stereo not given)	-39	11%[46.1 µM]	2%	14%	2%[46.1 µM]
CCOc1ccc(-c2nc(Cn3c(=O)cc(C)c4c(C)nn(-c5ccc(C)cc5)c43)c(C)o2)cc1	27	14%[46.1 µM]	/	36%	/
COc1ccc(OCCNC2CCCC2)cc1	52	0%	-4%	-4%	15%

Screens deposited in PubChem BioAssay by National Center for Advancing Translational Sciences (NCATS).
